Source: PubChem BioAssay
The sample as a whole holds a higher share of hits than the screen did.
Artemis endo inh: blocks endonuclease activity of human Artemis | recombinant Artemis, quenched FAM hairpin cleavage fluorescence | inhibition, % at 10 µM | 0.78% of 30,000 active;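 active means at 10 µM dose, at least 30% inhibition, measured as corrected fluorescence normalized to stimulator and neutral control wells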
Target sequence (Q96SD1 whole entry, looked up): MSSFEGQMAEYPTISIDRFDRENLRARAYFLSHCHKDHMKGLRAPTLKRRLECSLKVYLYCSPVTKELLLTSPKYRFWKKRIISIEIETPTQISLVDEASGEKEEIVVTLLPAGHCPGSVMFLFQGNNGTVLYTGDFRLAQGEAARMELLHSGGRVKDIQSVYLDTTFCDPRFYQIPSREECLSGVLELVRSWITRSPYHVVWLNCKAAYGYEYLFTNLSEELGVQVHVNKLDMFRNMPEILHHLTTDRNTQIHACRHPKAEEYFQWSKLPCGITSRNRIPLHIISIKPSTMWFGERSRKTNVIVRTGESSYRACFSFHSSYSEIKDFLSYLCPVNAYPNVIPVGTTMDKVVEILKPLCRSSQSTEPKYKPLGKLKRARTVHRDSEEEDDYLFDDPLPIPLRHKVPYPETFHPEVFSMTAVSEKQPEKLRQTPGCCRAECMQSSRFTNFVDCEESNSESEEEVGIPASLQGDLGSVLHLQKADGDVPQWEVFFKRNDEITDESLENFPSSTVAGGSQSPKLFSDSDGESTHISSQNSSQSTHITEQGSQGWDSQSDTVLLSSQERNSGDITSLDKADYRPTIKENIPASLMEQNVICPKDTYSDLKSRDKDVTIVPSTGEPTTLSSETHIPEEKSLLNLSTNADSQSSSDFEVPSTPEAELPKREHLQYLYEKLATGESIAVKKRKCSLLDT
* marks the source's active call; other numbers are inactive results.

SMILES | Artemis endo inh
CCCCNc1nc2ccccc2[nH]1 | 1
Cc1cc(N2C(=O)C(O)=C(C(=O)c3ccc(C)o3)C2c2cccs2)no1 (stereo unspecified) | 16
Cc1cc(/C=N/n2cnnc2)c(C)n1-c1ccccc1 | -4
CCOC(=O)c1cc2cc(OC)ccc2nc1C | 2
C=CCNC(=S)N/N=C/c1ccc(-c2cc(Cl)ccc2Cl)o1 | 1
CC1Cc2ccccc2N1C(=O)CSc1nnc(Cc2ccccc2)n1CCc1ccccc1 (stereo unspecified) | 14
Cc1ccc2nc(N/N=C\c3ccc([N+](=O)[O-])o3)nc(-c3ccccc3)c2c1 | 39*
COC(=O)c1c(S(=O)(=O)NCc2ccccc2)sc(C(=O)O)c1C | -5
CC(C)NC(=O)/C(=C/c1ccco1)c1ccccc1 | -7
CC(=O)N(/N=C1\Sc2ccccc2C1=O)c1ccccc1C | 32*
O=C(CCCSc1ccccc1)Nc1nc(-c2ccccn2)cs1 | 58*
CC(C)CNC(=O)c1ccc(COc2ccc(Cl)cc2Cl)o1 | -4
Cc1ccc(/C=N\NC(=O)C2COc3cc4ccccc4cc3O2)o1 (stereo unspecified) | 4
Cc1ccc(S(=O)(=O)N2CCOCC2)cc1C(=O)N1c2ccccc2Sc2ccccc21 | 7
Cc1ccc(CN(CC(=O)N/N=C/c2ccco2)S(=O)(=O)c2ccc(C)cc2)cc1 | 10
O=C(C1CCCN1C(=O)c1cccs1)N1CCc2ccccc21 (stereo unspecified) | 5
N=c1c2c(-c3ccccc3)c(-c3ccccc3)n(Cc3ccco3)c2ncn1Cc1ccccc1 | 9
O=C(COc1ccccc1)NNc1c2ccccc2nc2ccccc12 | 12
Cc1ccccc1NC(NC(=O)c1cccs1)C(Cl)(Cl)Cl (stereo unspecified) | 5
CC1(C)CC(=O)C2=C(C1)Oc1nc3ccccc3cc1C2C(C#N)C#N (stereo unspecified) | -4
Cc1[nH]n(-c2ccccc2)c(=O)c1C(C[N+](=O)[O-])c1ccc(Br)cc1 (stereo unspecified) | 34*
CC1CN(C2CCN(C(=O)c3ccccc3Cl)CC2)CC(C)O1 (stereo unspecified) | -2
Cc1cc(NS(=O)(=O)c2ccc(NC(=S)NC(=O)c3ccc(Cl)cc3Cl)cc2)no1 | 30*
COc1ccc(C2CC(=O)c3cnc(NC(=O)c4ccccc4)nc3C2)c(OC)c1 (stereo unspecified) | 25
O=c1c2ccccc2nc(N/N=C/c2c(O)ccc3ccccc23)n1O | 61*
SMILES | Artemis endo inh
COc1ccc(Cl)cc1C(=O)NCC(C)C | -2
Cc1ccccc1-c1coc2cc(O)ccc2c1=O | 8
CC1Cc2ccccc2N1C(=O)CSc1nnc2c(n1)[nH]c1ccccc12 (stereo unspecified) | 36*
Cc1ccc2cc(C(=O)O)c(C)nc2c1 | 0
CCCNC(=O)NC(=O)CSc1ccc2c(c1)OCCO2 | -1
O=C(OCCN1C(=O)CCC1=O)c1ccc(S(=O)(=O)N2CCCCC2)cc1 | 0
COc1ccc(OC)c(NC(=O)c2ccccc2NS(=O)(=O)c2cccc3cccnc23)c1 | -1
COc1ccc(OC)c(Nc2nc(N)nc(-c3cc4ccccc4o3)n2)c1 | 1
COc1ccc(S(=O)(=O)NCC(=O)N(CC(=O)NCC2CCCO2)c2c(C)cccc2C)cc1 (stereo unspecified) | 7
CCn1cc(/C=N/NS(=O)(=O)c2ccc(OC)cc2)c(C)n1 | -5
N#Cc1c(-c2ccccc2)ccnc1Oc1ccccc1 | -7
COc1ccc(OC)c(C(c2nnnn2CCC(C)C)N2CCN(C(=O)c3ccco3)CC2)c1 (stereo unspecified) | -3
Cc1ccc(-c2cc(C(=O)Nc3ccc4c(c3)OCCO4)c3ccccc3n2)cc1 | 4
CCc1nn(CC(=O)N2CCN(Cc3ccc4c(c3)OCO4)CC2)c(=O)c2cc3occc3n12 | -1
Cc1cccc(N(CC(=O)N/N=C/c2cc([N+](=O)[O-])ccc2Cl)S(C)(=O)=O)c1C | -1
O=C(NC1CCCCCCC1)c1ccccc1O | 0
C=CCn1c(=O)c(C(=O)Nc2cccnc2)c(O)c2ccccc21 | 16
O=C(NC1CCCCCCC1)NC1CCCCC1 | -4
COC(=O)C(O)(NC(=O)NC(C)=O)C(F)(F)F (stereo unspecified) | -9
COc1ccc(S(=O)(=O)NNC(=O)c2csc(-n3nc(C)cc3C(F)(F)F)n2)cc1 | 7
Cc1ccnc(NC(=O)c2cccc(NS(=O)(=O)c3ccccc3C)c2)c1 | 9
CCn1c(=O)c(C(=O)NCCCO)c(O)c2ccccc21 | -7
O=C(O/N=C/C1=C(Cl)c2ccccc2CC1)c1ccc(F)cc1 | -4
COc1ccc(Nc2nc(Nc3ccc(OC)cc3)nc(SC3=NCCS3)n2)cc1 | 79*
COc1ccccc1NC(=O)Cn1cnc2c(cnn2-c2ccc(C)c(C)c2)c1=O | 3
SMILES | Artemis endo inh
C/C(CC(=O)Nc1ccccn1)=N\NC(=O)C(=O)Nc1cccc(Cl)c1C | 0
CC(C)OC(=O)[C@H]1[C@H](c2ccc(Cl)cc2)[C@@](C#N)(C(N)=O)[C@@H]2C=CC(C(N)=O)=CN21 | 6
COc1ccc(C)cc1-n1c(N)c(C#N)c(C#N)c1-c1ccc(OC)c(OC)c1OC | -4
O=C1CCCN1CC(CN1CCOCC1)Sc1nc2ccccc2c(=O)n1-c1ccccc1 (stereo unspecified) | 33*
Cc1cccc(-n2c(C)cc(/C=N/n3cnnc3)c2C)c1 | 8
COc1ccc(C(=O)Nc2ccc(Cl)cc2C(=O)N2CCCC(C)C2)cc1 (stereo unspecified) | 5
